Screening data deposited in PubChem BioAssay by National Center for Advancing Translational Sciences (NCATS).
Shown are actives, neighbours in structure and some others; about 10% of the full set was active somewhere.
HPGD inh: HPGD (human) dehydrogenase inhibition; purified HPGD, NADH fluorescence kinetic, PGE2 substrate; Potency, µM, inactives show at the highest dose activity change, negative = inhibition, actives largely listed as inhibitors; 150,000 compounds, 4.3% hits; also: potency is read from the fitted curve at half-maximal effect
Target sequence (P15428 whole entry, looked up): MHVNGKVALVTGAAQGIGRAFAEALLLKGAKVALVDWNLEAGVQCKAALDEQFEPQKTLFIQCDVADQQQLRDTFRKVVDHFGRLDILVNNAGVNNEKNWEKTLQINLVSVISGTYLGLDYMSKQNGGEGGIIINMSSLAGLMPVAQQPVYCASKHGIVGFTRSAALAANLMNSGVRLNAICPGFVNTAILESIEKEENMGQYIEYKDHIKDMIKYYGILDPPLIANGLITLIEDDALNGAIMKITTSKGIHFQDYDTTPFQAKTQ
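20 nM HPGD preincubated 15 min at room temperature with compound in 50 mM Tris-HCl pH 8, 0.01% Tween 20. Started with 1 mM NAD+ and 30 uM prostaglandin E2; NADH fluorescence (360/450 nm) read 5 times over 30-s intervals, last minus first.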
Luc counter: blocks Kinase-Glo luciferase, a counter-screen artifact; Q27757; Kinase-Glo luciferase, ATP luminescence, 8 min; Potency, µM (doses to about 38.3 µM), for the others: top-dose activity change, negative = inhibition, hits mostly inhibitors; 200,000 compounds, 0.28% hits; active = well fitted inhibition curve with a large enough effect; inconclusive = small, poorly fitted or top-dose-only effect; also: potency is read from the fitted curve at half-maximal effect; nearly all actives have a fitted effect of over 60% in size
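Light output from Kinase-Glo luciferase with luciferin and 10 uM ATP in 50 mM imidazole pH 7.2, KCl, MgCl2, Tween 20, BSA; compound pin-delivered, 8-min ambient incubation, then luminescence read.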
IMPase cell inh: membrane-permeable compound that blocks inositol monophosphatase. P97697. CHO-M1 cells, IP1 accumulation, HTRF TR-FRET ratio. inhibition (IP1 accumulation), % at 46.1 µM. 120,000 tested, under 10 active. AID 901; active = well fitted curve in the direction sought with a large enough effect in the signal ratio, not every such curve was filed as active; inconclusive = small, poorly fitted or top-dose-only effect, or a change in a side signal; inactive = no such curve, though single readings can be large or run the other way; the % refers to the signal ratio;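 also: cells stimulated with carbachol in lithium chloride buffer; plate controls were DMSO basal wells for no effect and reference inhibitor wells for full effect; higher means more IMPase inhibition seen as more IP1 and lower FRET ratio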
Target sequence (P97697 whole entry, looked up): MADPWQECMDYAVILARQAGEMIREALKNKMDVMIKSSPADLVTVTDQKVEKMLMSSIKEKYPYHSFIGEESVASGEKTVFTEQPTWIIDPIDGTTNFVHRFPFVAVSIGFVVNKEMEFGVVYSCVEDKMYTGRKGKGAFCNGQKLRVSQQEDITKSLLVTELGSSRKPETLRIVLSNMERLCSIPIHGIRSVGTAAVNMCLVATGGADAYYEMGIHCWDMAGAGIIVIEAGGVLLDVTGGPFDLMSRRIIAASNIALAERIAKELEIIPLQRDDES
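CHO-M1, 2000 cells/well, cultured 16–30 h; cpd up to 46 uM; carbachol (50 uM solution, stimulation buffer w/ 50 mM LiCl, pH 7.4), 30 min 37C; IP-One TR-FRET, 10 min RT; Ex 320/Em 665, 620; Hill-fit AC50.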
PNC inhibitor: perinucleolar compartment assembly inhibition | PC3M PTB-GFP, PNC prevalence imaging, 16 h; stronger effect = lower value | activity change (PNC), negative = inhibition, % at 10 µM | 140,000 compounds, 3.1% hits;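 active = readout at or below -70, meaning at least 70% loss of cells showing the perinucleolar compartment, a nuclear body marking cancer cells; inconclusive = readout between -30 and a set limit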;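 also: plate controls were DMSO wells for no effect and camptothecin positive control wells for full effect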
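Read-out is percentage of cells bearing a perinucleolar compartment, from automated 20x imaging of fixed, Hoechst-stained PC3M PTB-GFP cells. Cells were seeded 4 h, then exposed 16 h to compound (23 nl of library stock) in duplicate plates.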
ALDH1A1 block: blocks purified human ALDH1A1 activity. P00352. Purified ALDH1A1, NADH fluorescence, propionaldehyde substrate. Potency, µM (titrated, usually from 75.3 µM), for inactives: at the top dose activity, negative = inhibition, hits mostly inhibitors. 220,000 compounds, 7.3% hits;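 also: potency is read from the fitted curve at half-maximal effect; plate controls were no enzyme wells and a reference inhibitor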
Lamin A splicing: LMNA splicing modulation. HeLa LMNA splicing GFP/RFP minigene ratio, 48 h. Potency, µM (doses to about 46.1 µM), inactives show at the highest dose ratio change, negative = inhibition, usual class: inhibitors. 200,000 compounds, 0.01% hits. AID 1487; active = well fitted inhibition curve with a large enough effect in the signal ratio, with a control signal flat, not every such curve was filed as active; inconclusive = small, poorly fitted or top-dose-only effect, or effect the other way, or a change in a side signal; the % refers to the signal ratio; also: potency is read from the fitted curve at half-maximal effect
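Read-out is the ratio of GFP to DsRed2 object intensity, acquired by 488 nm laser-scanning cytometry on HeLa lamin A-EGFP minigene reporter cells. Compound incubation 48 hrs at 37 °C in Opti-MEM with 2% FBS; DMSO 0.5% final.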
Starred values were filed as active, the others as inactive; u = inconclusive; x = no result given; [ ] = remark or other dose. Unless noted, calls follow the shape of the dose curve; as a rule, active = well fitted inhibition curve with a large enough effect (not every such curve was filed as active); inconclusive = small, poorly fitted or top-dose-only effect, or another doubt; inactive = no such curve, though single readings can be large or run the other way. Unless noted, % is scaled to controls: 0 for no effect and ±100 for the full control effect.

SMILES	HPGD inh	Luc counter	IMPase cell inh	PNC inhibitor	ALDH1A1 block	Lamin A splicing
CCNC(=O)c1ccccc1-c1nc(-c2ccccc2Cl)no1	u	-4%	1	7	-5%	9%
Cc1ccc(NC(=S)Nc2ccc3cn[nH]c3c2)c(C)c1	x	-1%	x	x	u	7%[46 µM]
CC(C)NC(=O)c1onc(CSc2ccc(C(C)C)cc2)c1C(=O)O	22µM*	6%	-1	54	u	u
CCOC(=O)C1(CC2CCCCO2)CCN(Cc2cc3ccccc3[nH]2)CC1 (centres undefined)	x	-2%	x	x	1.3µM*	x
Fc1cccc(Cl)c1Cn1nnc2c(N3CCC4(CC3)OCCO4)ncnc21	-12%	-5%	0	u	16µM*	u
Cc1ccc(N2CC(NC(=O)c3cccc(Cl)c3)CC2=O)cc1C (centres undefined)	x	x	x	x	x	16%[46 µM]
CC(=O)c1ccc(N2CCN(C(=O)c3ccco3)CC2)c(F)c1	16µM*	2%	-4	38	3.5µM*	8%
O=C(NCCSc1ccccc1)c1cccnc1	-29%	5%	2	-15	u	4%
O=C(CSc1oc(-c2ccc(F)cc2)nc1S(=O)(=O)c1ccc(F)cc1)NCC1CCCO1 (centres undefined)	-19%	-3%	6	246	-9%	-12%
Cc1cc(C)c(S(=O)(=O)N2CCN(Cc3ccc4c(c3)OCO4)CC2)cc1C	x	x	-12	x	x	x
COc1cccc(CN(Cc2ccco2)c2cnc(S(C)(=O)=O)nc2C(=O)Nc2cccc(Cl)c2C)c1	x	x	x	x	x	-3%[46 µM]
COc1ccccc1Cn1nnc2c(=O)[nH]c(C3CCN(C(=O)c4ccccc4Cl)CC3)nc21	14µM*	4%	2	-24	u	19%
Cc1ccc(/C=N/n2c(-c3cccnc3)n[nH]c2=S)s1	13µM*	0%	x	-23	u	5%
COc1ccc(C(=O)/C=C\N2CCOCC2)cc1	-26%	-10%	-2	u	8.9µM*	5%
O=c1[nH]c2cc3c(cc2cc1C(c1nnnn1Cc1ccccc1)N1CCCCCC1)OCCO3 (centres undefined)	-20%	2%	-1	2	u	4%
Cc1ccc2c(COC(=O)c3c(C)noc3C)cc(=O)oc2c1	x	-1%	x	x	u	-2%[46 µM]
Cc1ccc(O)c(C(CC(=O)N2CCCC2)c2ccccc2)c1 (centres undefined)	7.1µM*	2%	x	25	-7%	-4%
CCCNC(=O)C1CCN(c2ccc(S(=O)(=O)N3CCOCC3)cc2Cl)CC1	16µM*	1%	7	u	6%	u
O=C(CCCCl)NC(=S)Nc1ccc(CN2CCOCC2)cc1	x	x	x	x	20µM*	x
O=C(NNC(=O)c1cc(OCC(F)(F)F)ccc1OCC(F)(F)F)c1cccc(C(F)(F)F)c1	-11%	-1%	-1[1.84 µM]	-84*	5%	-7%
O=c1c2ccccc2nnn1CSc1nnc(C2COc3ccccc3O2)n1-c1ccccc1 (centres undefined)	-5%	0%	-6	-7	-15%	u
COc1ccccc1C(=O)Nc1cccc(C(=O)OCc2cc(=O)n3c4c(sc3n2)CCCC4)c1	x	x	x	x	x	-5%[46 µM]
CCSc1ncnc2c1sc1nc3c(cc12)COC(C)(C)C3	-15%	2%	0	-29	0.79µM*	-6%
O=C(O)[C@H](C1NCCS1)N1Cc2ccccc2C1 (some centres undefined)	-2%	0%[7.66 µM]	x	x	3%[13.5 µM]	x
COC(=O)c1ccc(-n2nnnc2SC)cc1	13µM*	0%	-5	1	28µM*	-4%
COc1ccc([C@@H]2[C@H]3C(=O)N(c4cccc(C(F)(F)F)c4)C(=O)[C@H]3ON2C)cc1	-18%	0%	-3	-14	14µM*	-13%
Cc1ccc(N2C(=O)CC(Sc3ccccc3C(=O)O)C2=O)cc1C (centres undefined)	x	4%	x	x	0.45µM*	u
O=C(NC(=S)NNS(=O)(=O)c1ccc(Cl)cc1)c1cccnc1	x	0%	x	x	7.9µM*	x
C[C@H](O)CO[C@H]1[C@H]2O[C@H]3[C@H](O)[C@@H](O)[C@@H](O[C@H]4[C@H](O)[C@@H](O)[C@@H](O[C@H]5[C@H](O)[C@@H](O)[C@@H](O[C@H]6[C@H](O)[C@@H](OC[C@H](C)O)[C@@H](O[C@H]7[C@H](O)[C@@H](OC[C@H](C)O)[C@@H](O[C@H]8[C@H](O)[C@@H](O)[C@@H](O[C@@H]([C@@H]1O)[C@@H](CO)O2)O[C@@H]8CO)O[C@@H]7CO)O[C@@H]6CO)O[C@@H]5CO)O[C@@H]4CO)O[C@@H]3CO	-7%	2%	0	x	-2%	x
COc1ccc(-n2c(SCC(=O)NCc3ccc(C)cc3)nc3n[nH]c(C)c3c2=N)cc1	x	x	x	x	x	11%[46 µM]
